Measurements reported in PubChem BioAssay AID720565 (National Center for Advancing Translational Sciences (NCATS), 2013).
“And” between values parts separate entries of the source, which are not always exact repeats. Equal entries are not always repeated. Results filed as inconclusive are left out. The source made the active and inactive calls. The call rests on the fitted dose curve; in most records, active means well fitted activation curve with a large enough effect; inconclusive means small, poorly fitted or top-dose-only effect; inactive means no such curve, though single readings can be large or run the other way.

Experiment: qHTS for small molecules that induce genotoxicity in ELG1 expressing cells: Confirmatory Assay for Cherry-picked Compounds; further: nearly all actives have a fitted effect of over 35% in size
Details: ELG1-luciferase reporter cells, luminescence, 16 h; series mostly up to 46.1 µM
From the text: Cancer cells divide rapidly compared to normal cells in the body. During cell division, cancer cells need to duplicate their genome by DNA replication. The failure of genome duplication leads to cancer cells' death. Therefore, inhibitors of DNA replication could specifically kill cancer cells. Based on this concept, many chemotherapeutic agents were developed and have been used to treat cancer patients. However, there are a limited number of agents available in the clinical setting, and some of those that do exist have low efficacy and severe side effects. Therefore, if we can find the compounds that effectively block DNA replication either by directly damaging DNA or by inhibiting other cellular mechanisms, the options for cancer treatment will be broadened. We developed a quantitative high-throughput ELG1-luciferase reporter gene assay. Since the level of human ELG1 protein is enhanced in response to genetic stresses, increases in luciferase activity can be used to identify compounds that cause genetic stress. The data herein is the result of the confirmation assay against the cherry picked compounds selected from the primary qHTS (AID 504466). Activation is the desired outcome for this assay. NIH Chemical Genomics Center [NCGC] NIH Molecular Libraries Probe Centers Network [MLPCN] MLPCN Grant: MH092164 Assay Provider: Kyungjae Myung, National Human Genome Research Institute, NIH
For genotoxicity screening, 2,000 cells/ well (5 uL volume) were dispensed into white, solid-bottom 1536-well plates using a solenoid-based dispenser. Following transfer of 23 nL compound or DMSO vehicle by a pin tool, the plates were incubated 16 hr at 37 C, 5% CO2. Five microliter of ONE-Glo reagent (Promega) was then added to each plate. The assay plates were incubated for 30 min at room temperature followed by quantification of the luciferase activity using the PerkinElmer ViewLux CCD-based plate reader.
Potency means the concentration at half of the fitted maximal effect.

With `O=C(CSc1nnc(-c2csc3c2CCCC3)o1)Nc1ccccc1` as the molecule, how does the Potency read?
Its Potency is 575 nM (active) and 561 nM (active).

Which Potency does the source give for `N#Cc1cc2cc3c(cc2nc1SCC(=O)N1CCOCC1)OCCO3` here?
Its Potency is 0.889 µM (active).

Which Potency does the source give for `COc1cc2cc(C)c(SCC(=O)N3CCOCC3)nc2cc1OC` here?
Its Potency is “inactive”.

For `COc1cccc(CNC(=O)C2CCCN(c3nn4c(=O)cc(C)nc4s3)C2)c1` (stereo not given), which Potency is on record?
The Potency was “inactive”.

For `O=C(CSc1ncnc2sccc12)N1CCCCC1`, which Potency is on record?
The Potency was 15.8 µM (active).

Which Potency does the source give for `CCc1ccc(OCC(=O)Nc2ccc(-c3nc4ccccc4o3)c(O)c2)cc1` here?
The Potency was 14.1 µM (active).

For `CCn1c(C)cc(C(=O)COC(=O)c2cccnc2SC)c1C`, which Potency is on record?
Its Potency is 9.96 µM (active).

Which Potency does the source give for `Cn1cccc1C(=O)OCC(=O)c1c[nH]c2ccccc12` here?
Its Potency is 5.6 µM (active).

For `N#Cc1cc2cc3c(cc2nc1SCC(=O)N1CCOCC1)OCO3`, which Potency is on record?
The Potency was 4.45 µM (active).

Which Potency does the source give for `COc1ccc(/C=C/c2cnc3ccccc3n2)cc1OC` here?
Its Potency is 0.112 µM (active).

For `C=CCn1c(C)cc(C(=O)COC(=O)c2n[nH]c(=O)c3ccccc23)c1C`, which Potency is on record?
The Potency was 2.81 µM (active).

With `COc1ccc(/C=C/c2ccc3ccccc3n2)c(OC)c1` as the molecule, how does the Potency read?
Its Potency is 0.25 µM (active).

For `CCOC(=O)c1cc(-c2cc(OC)c(OC)c(OC)c2)nc2c1c(=O)[nH]c(=O)n2Cc1ccccc1`, which Potency is on record?
The Potency was 25 µM (active).

With `COc1ccc([C@H]2Cc3cc(O)cc(O)c3C(=O)O2)cc1O` as the molecule, how does the Potency read?
Its Potency is 11.2 µM (active).

For `Cc1cc2cc3c(cc2nc1SCC(=O)N1CCOCC1)OCO3`, which Potency is on record?
Its Potency is “inactive”.

For `COc1ccc(/C=C2\Oc3ccccc3C2=O)cc1`, which Potency is on record?
The Potency was 0.996 µM (active).

Which Potency does the source give for `COc1ccc(-c2cnc(-c3cccnc3)o2)cc1` here?
Its Potency is 15.8 µM (active).

For `Cc1cc(C(=O)COC(=O)C23CC4CC(CC(O)(C4)C2)C3)c(C)n1C`, which Potency is on record?
The Potency was 14.1 µM (active).

For `COC(=O)Nc1nc2ccc(C(=O)c3cccs3)cc2[nH]1`, which Potency is on record?
The Potency was 2.23 µM (active).

For `CN(Cc1ccco1)c1ncnc2ccc(-c3cccc(Cl)c3)cc12`, which Potency is on record?
Its Potency is “inactive”.

With `O=C(COc1ccccc1Cl)Nc1ccc(-c2nc3ccccc3s2)cc1` as the molecule, how does the Potency read?
Its Potency is 28.1 µM (active).

Which Potency does the source give for `COc1ccccc1/C=C/c1nc2ccccc2s1` here?
The Potency was 3.97 µM (active).

With `CC(=O)Oc1ccc(-c2nc(-c3ccccc3)no2)cc1` as the molecule, how does the Potency read?
The Potency was 2.81 µM (active).

Which Potency does the source give for `CC(/C=C/C(=O)NO)=C\[C@@H](C)C(=O)c1ccc(N(C)C)cc1` here?
The Potency was 0.629 µM (active).

With `Nc1ccc2cccnc2c1` as the molecule, how does the Potency read?
The Potency was 1.77 µM (active).

For `c1nc(CCO[C@H]2CCCCO2)cc2cc3c(cc12)OCO3`, which Potency is on record?
The Potency was 0.281 µM (active).

Which Potency does the source give for `Oc1cc2cc(-c3csc(-c4ccc(F)cc4)n3)cc3c2n1CCC3` here?
The Potency was 6.28 µM (active).

Which Potency does the source give for `O=c1c2ccccc2oc2c1ccc1ccccc12` here?
The Potency was 15.8 µM (active).

Which Potency does the source give for `COc1ccc(S(=O)(=O)Nc2cccc3cccnc23)c([N+](=O)[O-])c1` here?
The Potency was “inactive”.

For `O=C(CSc1nnc(-c2ccc(O)cc2)o1)Nc1ccccc1`, which Potency is on record?
Its Potency is 5 µM (active).

With `O=c1c2ccccc2oc2c1oc1ccccc12` as the molecule, how does the Potency read?
The Potency was 14.1 µM (active).

For `O=C(NOCc1ccccc1)c1ccccc1`, which Potency is on record?
The Potency was 8.88 µM (active).

Which Potency does the source give for `Cc1cc(C)c(C#N)c(SCC(=O)Nc2cc(C)on2)n1` here?
The Potency was 4.99 µM (active).

For `O=c1c(-c2ccc(F)cc2)coc2c3c(ccc12)OCCO3`, which Potency is on record?
The Potency was 4.45 µM (active).

Which Potency does the source give for `COc1cccc([C@@H]2Oc3ccc(OC)cc3C(=O)[C@H]2OC(=O)NS(=O)(=O)c2ccc(C)cc2)c1` here?
The Potency was 15.8 µM (active).

With `CN(C)N=Nc1ccc(/C=C2\C=Cc3ccccc32)cc1` as the molecule, how does the Potency read?
Its Potency is 3.97 µM (active).

With `O=C(/C=C/C#Cc1cccc(NS(=O)(=O)c2ccccc2)c1)NO` as the molecule, how does the Potency read?
Its Potency is 3.15 µM (active).

Which Potency does the source give for `COCCn1c(C)cc(C(=O)COC(=O)c2cccnc2SC)c1C` here?
Its Potency is 2.23 µM (active).

Which Potency does the source give for `COc1ccc(S(=O)(=O)N2CCCCC2)cc1NC(=O)c1[nH]c(C)c(C(C)=O)c1C` here?
Its Potency is 15.8 µM (active).

For `COc1ccc(-c2nnc(SC(C)C(=O)Nc3cccc(Cl)c3)o2)cc1` (stereo not given), which Potency is on record?
Its Potency is 12.5 µM (active).
